From the supplement of paper PMC10849652
Of roughly 7,900 targets only a part is listed; those with a hit were picked by preference. About 0.6% of all pairs of compound and target were hits. Values without a mark were called inactive.

Key:
Test in all cases: log2 fold change, soluble protein after heating vs DMSO (PISA); higher = thermal stabilisation; K562 cells, 10 uM, 30 min; active = over 0.2 and 3.5 SD of the protein, either way, in both replicates (recomputed)
[1] = compound: CC[C@@H]1C(=O)N(C)c2cnc(Nc3ccc(C(=O)NC4CCN(C)CC4)cc3OC)nc2N1C1CCCC1
Method in brief: (§1)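 K562 cells at 2×10^6 cells/mL were exposed to 10 μM compound for 30 min, then aliquots were heated for 3 min across 48°C-58°C, pooled, and extracted in PBS containing 0.5% NP-40 at 4°C. The supernatant after 21,000xg for 90 min was taken as soluble protein and measured by TMTpro 16plex LC-MS/MS with channel sums equalised. Thermal stability is reported relative to control samples, with values from duplicates. Fold changes are given on a log2 scale.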

volasertib = compound: CC[C@@H]1C(=O)N(C)c2cnc(Nc3ccc(C(=O)N[C@H]4CC[C@H](N5CCN(CC6CC6)CC5)CC4)cc3OC)nc2N1C(C)C [volasertib]
Method in brief: as §1

epoxomicin = compound: CC[C@H](C)[C@@H](C(=O)N[C@@H]([C@@H](C)O)C(=O)N[C@@H](CC(C)C)C(=O)[C@]1(CO1)C)NC(=O)[C@H]([C@@H](C)CC)N(C)C(=O)C [epoxomicin]
Method in brief: as §1

[2] = compound: CCn1c(C(=O)N(C2CC2)C2CC2)cc2c3c(ncn3C)c(Nc3cc(C)n(C)n3)nc21
Method in brief: as §1

[3] = compound: CCn1cc(-c2ccnc3[nH]c(-c4cccc(CN(C)C)c4)cc23)c(-c2ccc(NC(=O)N(C)C)cc2)n1
Method in brief: as §1

[4] = compound: CN(C)CC(=O)Nc1ccc2[nH]c(=O)c3ccccc3c2c1
Method in brief: as §1

rosiglitazone = compound: CN(CCOC1=CC=C(C=C1)C[C@H]2C(=O)NC(=O)S2)C3=CC=CC=N3 (racemic) [rosiglitazone]
Method in brief: as §1

[5] = compound: CN1CCC(CNc2ccc3ncc(-c4cccc(OC(F)(F)F)c4)n3n2)CC1
Method in brief: as §1

sotrastaurin = compound: CN1CCN(c2nc(C3=C(c4c[nH]c5ccccc45)C(=O)NC3=O)c3ccccc3n2)CC1 [sotrastaurin]
Method in brief: as §1

alvocidib = compound: CN1CC[C@H](c2c(O)cc(O)c3c(=O)cc(-c4ccccc4Cl)oc23)[C@H](O)C1 [alvocidib]
Method in brief: as §1

[6] = compound: CNC(=O)C1=CC=CC=C1NC2=NC(=NC=C2Cl)NC3=C(C=C(C=C3)N4CCOCC4)OC
Method in brief: as §1

defactinib = compound: CNC(=O)c1ccc(Nc2ncc(C(F)(F)F)c(NCc3nccnc3N(C)S(C)(=O)=O)n2)cc1 [defactinib]
Method in brief: as §1

rucaparib = compound: CNCc1ccc(-c2[nH]c3cc(F)cc4c3c2CCNC4=O)cc1 [rucaparib]
Method in brief: as §1

encorafenib = compound: COC(=O)N[C@@H](C)CNc1nccc(-c2cn(C(C)C)nc2-c2cc(Cl)cc(NS(C)(=O)=O)c2F)n1 [encorafenib]
Method in brief: as §1

[7] = compound: COC(=O)[C@H](CCSC)NC(=O)C1=C(C=C(C=C1)NC[C@H](CS)N)C2=CC=CC=C2
Method in brief: as §1

[8] = compound: CC[C@H](C)N1C=C(C2=C(C=C(C=C21)C3=CN=C(C=C3)N4CCNCC4)C(=O)NCC5=C(C=C(NC5=O)C)C)C
Method in brief: as §1

[9] = compound: CN1C2=C(C3=C1C(=O)N(N=C3)CC4=CC(=CC=C4)N)SC(=C2)S(=O)C
Method in brief: as §1

saracatinib = compound: CN1CCN(CCOc2cc(OC3CCOCC3)c3c(Nc4c(Cl)ccc5c4OCO5)ncnc3c2)CC1 [saracatinib]
Method in brief: as §1

Tubastatin A = compound: CN1CCc2c(c3ccccc3n2Cc2ccc(C(=O)NO)cc2)C1 [Tubastatin A]
Method in brief: as §1

[10] = compound: CNc1nc(-c2ccc3c(N)n[nH]c3c2)cc(N2C[C@@H](C(=O)NC3CCCCC3)CC[C@H]2C)n1
Method in brief: as §1

Sequence of UniProt O15355 (O15355 whole entry, looked up): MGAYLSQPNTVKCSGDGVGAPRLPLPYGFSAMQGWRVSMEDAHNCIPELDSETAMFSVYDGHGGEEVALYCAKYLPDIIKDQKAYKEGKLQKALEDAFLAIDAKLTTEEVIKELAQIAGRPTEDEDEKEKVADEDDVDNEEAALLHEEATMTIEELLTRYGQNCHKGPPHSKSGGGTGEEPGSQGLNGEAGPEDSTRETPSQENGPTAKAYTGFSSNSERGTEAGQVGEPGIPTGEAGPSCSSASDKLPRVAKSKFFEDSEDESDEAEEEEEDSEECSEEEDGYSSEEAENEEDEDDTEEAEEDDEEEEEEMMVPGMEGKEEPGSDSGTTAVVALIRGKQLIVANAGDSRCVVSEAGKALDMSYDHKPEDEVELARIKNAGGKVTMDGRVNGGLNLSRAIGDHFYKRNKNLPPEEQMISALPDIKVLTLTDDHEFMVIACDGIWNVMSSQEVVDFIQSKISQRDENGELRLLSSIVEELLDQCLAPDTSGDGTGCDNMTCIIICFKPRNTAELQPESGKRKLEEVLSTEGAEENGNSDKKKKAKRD
Sequence of UniProt P53350 (P53350 whole entry, looked up): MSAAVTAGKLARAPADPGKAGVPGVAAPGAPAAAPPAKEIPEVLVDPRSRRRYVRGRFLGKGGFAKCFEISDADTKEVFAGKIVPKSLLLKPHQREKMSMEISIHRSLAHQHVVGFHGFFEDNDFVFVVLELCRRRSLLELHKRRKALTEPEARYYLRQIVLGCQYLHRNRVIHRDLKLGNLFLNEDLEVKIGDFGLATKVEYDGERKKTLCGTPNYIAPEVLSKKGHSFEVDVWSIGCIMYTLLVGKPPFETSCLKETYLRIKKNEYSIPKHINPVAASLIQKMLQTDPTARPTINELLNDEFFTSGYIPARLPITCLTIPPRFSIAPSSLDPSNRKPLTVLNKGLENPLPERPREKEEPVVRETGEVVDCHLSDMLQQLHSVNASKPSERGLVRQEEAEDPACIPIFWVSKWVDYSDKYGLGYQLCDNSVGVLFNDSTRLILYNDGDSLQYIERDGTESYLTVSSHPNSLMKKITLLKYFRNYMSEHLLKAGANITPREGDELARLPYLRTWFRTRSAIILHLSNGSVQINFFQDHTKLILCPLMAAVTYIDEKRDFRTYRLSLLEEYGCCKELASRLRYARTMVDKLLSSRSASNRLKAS
Sequence of UniProt Q5VTL8 (Q5VTL8 whole entry, looked up): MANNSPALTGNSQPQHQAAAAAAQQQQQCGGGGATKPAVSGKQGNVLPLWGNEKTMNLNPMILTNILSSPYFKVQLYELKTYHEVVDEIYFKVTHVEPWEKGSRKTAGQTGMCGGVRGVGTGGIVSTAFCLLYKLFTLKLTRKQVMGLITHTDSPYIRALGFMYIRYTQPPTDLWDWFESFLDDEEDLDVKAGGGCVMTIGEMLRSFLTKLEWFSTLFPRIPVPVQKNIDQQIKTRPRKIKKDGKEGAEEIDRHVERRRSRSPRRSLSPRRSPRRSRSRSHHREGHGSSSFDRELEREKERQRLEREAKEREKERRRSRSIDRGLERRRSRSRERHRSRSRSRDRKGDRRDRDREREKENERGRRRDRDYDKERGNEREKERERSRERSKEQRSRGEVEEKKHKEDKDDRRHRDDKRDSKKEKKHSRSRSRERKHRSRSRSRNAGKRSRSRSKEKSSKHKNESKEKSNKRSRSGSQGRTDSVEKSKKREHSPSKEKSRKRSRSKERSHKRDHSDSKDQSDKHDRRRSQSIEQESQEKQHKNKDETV
Sequence of UniProt Q15173 (Q15173 whole entry, looked up): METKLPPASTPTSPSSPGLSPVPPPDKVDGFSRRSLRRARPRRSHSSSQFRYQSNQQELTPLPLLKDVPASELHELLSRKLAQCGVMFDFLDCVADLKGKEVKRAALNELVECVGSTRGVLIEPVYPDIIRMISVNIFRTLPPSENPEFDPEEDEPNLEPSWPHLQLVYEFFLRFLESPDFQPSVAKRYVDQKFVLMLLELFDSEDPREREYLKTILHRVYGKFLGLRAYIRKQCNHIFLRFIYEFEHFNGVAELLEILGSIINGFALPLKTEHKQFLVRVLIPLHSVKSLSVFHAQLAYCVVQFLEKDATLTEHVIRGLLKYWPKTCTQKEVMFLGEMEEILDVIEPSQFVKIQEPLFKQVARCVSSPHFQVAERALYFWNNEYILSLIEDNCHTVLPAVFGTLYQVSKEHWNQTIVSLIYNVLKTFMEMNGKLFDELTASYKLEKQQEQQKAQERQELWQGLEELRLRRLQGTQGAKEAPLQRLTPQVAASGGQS
Sequence of UniProt Q12974 (Q12974 whole entry, looked up): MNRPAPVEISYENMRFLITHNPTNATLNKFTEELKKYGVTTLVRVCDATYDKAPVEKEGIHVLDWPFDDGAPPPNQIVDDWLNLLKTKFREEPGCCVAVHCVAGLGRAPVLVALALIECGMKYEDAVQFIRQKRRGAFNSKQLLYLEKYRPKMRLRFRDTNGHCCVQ
Sequence of UniProt P28065 (P28065 whole entry, looked up): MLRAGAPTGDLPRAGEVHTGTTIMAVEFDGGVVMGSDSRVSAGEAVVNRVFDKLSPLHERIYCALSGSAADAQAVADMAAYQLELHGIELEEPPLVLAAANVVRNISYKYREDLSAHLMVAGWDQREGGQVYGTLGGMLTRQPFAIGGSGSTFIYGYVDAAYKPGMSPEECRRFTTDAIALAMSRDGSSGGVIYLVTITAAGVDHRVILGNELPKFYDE
Sequence of UniProt P07205 (P07205 whole entry, looked up): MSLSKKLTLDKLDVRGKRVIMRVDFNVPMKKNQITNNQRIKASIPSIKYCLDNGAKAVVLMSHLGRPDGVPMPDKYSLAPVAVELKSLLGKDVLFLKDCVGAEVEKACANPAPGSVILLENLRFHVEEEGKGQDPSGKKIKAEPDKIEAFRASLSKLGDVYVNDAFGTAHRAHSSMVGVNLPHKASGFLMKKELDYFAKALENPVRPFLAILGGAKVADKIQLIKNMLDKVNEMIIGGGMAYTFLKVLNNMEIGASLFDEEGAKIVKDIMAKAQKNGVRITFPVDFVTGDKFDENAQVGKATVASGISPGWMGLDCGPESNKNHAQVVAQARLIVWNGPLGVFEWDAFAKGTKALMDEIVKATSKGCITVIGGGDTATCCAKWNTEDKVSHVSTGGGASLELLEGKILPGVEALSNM
Sequence of UniProt Q14442 (Q14442 whole entry, looked up): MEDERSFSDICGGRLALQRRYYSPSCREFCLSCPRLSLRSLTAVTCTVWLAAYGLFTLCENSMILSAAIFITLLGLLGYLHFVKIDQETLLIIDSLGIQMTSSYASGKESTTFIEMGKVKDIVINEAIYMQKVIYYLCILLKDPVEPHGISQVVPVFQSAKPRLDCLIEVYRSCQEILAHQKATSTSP
Sequence of UniProt Q9H0R6 (Q9H0R6 whole entry, looked up): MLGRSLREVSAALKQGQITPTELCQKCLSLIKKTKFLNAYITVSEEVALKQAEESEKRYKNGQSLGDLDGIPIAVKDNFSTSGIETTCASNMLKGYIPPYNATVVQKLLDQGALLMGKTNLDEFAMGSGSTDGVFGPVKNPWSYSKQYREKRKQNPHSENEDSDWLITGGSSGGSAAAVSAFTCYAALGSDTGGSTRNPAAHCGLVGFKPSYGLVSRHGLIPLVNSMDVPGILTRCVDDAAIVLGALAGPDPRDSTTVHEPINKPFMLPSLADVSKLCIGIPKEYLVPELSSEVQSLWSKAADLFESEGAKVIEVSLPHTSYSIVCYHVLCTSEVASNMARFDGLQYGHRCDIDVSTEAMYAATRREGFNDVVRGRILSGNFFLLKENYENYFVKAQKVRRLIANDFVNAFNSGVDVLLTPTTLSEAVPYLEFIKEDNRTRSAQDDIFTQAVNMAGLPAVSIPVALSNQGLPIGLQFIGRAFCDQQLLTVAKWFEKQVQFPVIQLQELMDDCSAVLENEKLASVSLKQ
Sequence of UniProt Q8NAV1 (Q8NAV1 whole entry, looked up): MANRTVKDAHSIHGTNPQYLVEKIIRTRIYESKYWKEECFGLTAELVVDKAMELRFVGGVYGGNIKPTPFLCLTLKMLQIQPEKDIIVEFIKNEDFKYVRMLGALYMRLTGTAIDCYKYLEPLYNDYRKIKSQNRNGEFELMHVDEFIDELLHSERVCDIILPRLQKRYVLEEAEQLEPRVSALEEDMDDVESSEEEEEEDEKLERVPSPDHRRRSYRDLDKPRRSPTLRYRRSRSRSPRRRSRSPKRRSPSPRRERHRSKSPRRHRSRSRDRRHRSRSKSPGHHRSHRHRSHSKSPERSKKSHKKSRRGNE
Sequence of UniProt Q8N165 (Q8N165 whole entry, looked up): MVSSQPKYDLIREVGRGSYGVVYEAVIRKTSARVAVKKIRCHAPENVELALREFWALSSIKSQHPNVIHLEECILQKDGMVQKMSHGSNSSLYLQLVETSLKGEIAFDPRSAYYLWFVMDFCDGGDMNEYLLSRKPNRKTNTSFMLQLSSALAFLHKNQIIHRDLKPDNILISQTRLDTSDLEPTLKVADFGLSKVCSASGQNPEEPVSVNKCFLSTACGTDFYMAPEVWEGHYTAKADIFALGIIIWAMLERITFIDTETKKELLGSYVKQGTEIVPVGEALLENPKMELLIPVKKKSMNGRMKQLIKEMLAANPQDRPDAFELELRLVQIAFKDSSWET
Sequence of UniProt P62191 (P62191 whole entry, looked up): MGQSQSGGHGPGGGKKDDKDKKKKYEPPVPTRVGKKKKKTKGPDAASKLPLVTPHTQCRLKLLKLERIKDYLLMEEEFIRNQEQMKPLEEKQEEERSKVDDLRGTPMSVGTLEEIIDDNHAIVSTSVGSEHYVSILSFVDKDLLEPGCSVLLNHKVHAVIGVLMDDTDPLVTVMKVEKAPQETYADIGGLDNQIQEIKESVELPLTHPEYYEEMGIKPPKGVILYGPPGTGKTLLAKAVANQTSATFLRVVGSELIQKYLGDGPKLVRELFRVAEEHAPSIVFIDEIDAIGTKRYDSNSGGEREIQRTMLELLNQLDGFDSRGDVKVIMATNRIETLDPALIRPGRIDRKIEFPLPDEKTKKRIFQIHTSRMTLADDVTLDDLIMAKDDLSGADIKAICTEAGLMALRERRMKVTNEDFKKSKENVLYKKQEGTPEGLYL

Target | log2 fold change [1] | log2 fold change (volasertib) | log2 fold change (epoxomicin) | log2 fold change [2] | log2 fold change [3] | log2 fold change [4] | log2 fold change (rosiglitazone) | log2 fold change [5] | log2 fold change (sotrastaurin) | log2 fold change (alvocidib) | log2 fold change [6] | log2 fold change (defactinib) | log2 fold change (rucaparib) | log2 fold change (encorafenib) | log2 fold change [7] | log2 fold change [8] | log2 fold change [9] | log2 fold change (saracatinib) | log2 fold change (Tubastatin A) | log2 fold change [10]
PSMB9 (UniProt P28065) | 0.114 | 0.008 | 0.049 | -0.046 | 0.033 | -0.043 | -0.057 | 0.051 | 0.074 | 0.071 | 0.062 | -0.008 | 0.296 | -0.22 | 0.094 | – | – | – | – | –
POLR2C (UniProt P19387) | 0.059 | -0.187 | 0.075 | -0.035 | – | 0.006 | 0.042 | – | -0.015 | 0.204 | -0.043 | 0.133 | 0.059 | 0.002 | -0.045 | 0.017 | -0.04 | -0.096 | -0.049 | 0.03
PRPF38A (UniProt Q8NAV1) | -0.029 | -0.016 | 0.048 | -0.011 | 0.031 | 0.051 | 0.031 | -0.081 | 0.016 | -0.024 | 0.052 | -0.036 | 0.121 | -0.034 | -0.008 | 0 | -0.037 | 0.019 | -0.024 | -0.035
PIGH (UniProt Q14442) | 0.06 | -0.008 | -0.128 | 0.022 | -0.038 | 0.013 | 0.058 | 0.051 | – | 0.022 | 0.012 | 0.005 | 0.037 | -0.068 | -0.001 | – | 0.115 | -0.099 | -0.274 (active) | 0.025
PNPLA4 (UniProt P41247) | -0.152 | -0.093 | – | -0.083 | – | -0.004 | -0.081 | – | -0.091 | -0.02 | 0.058 | -0.047 | 0 | -0.343 | -0.011 | -0.039 | 0.126 | -0.267 | 0.007 | 0.17
POLR2E (UniProt P19388) | 0.027 | -0.067 | 0.065 | -0.104 | 0.015 | 0.034 | 0.01 | 0.09 | – | 0.212 | -0.076 | 0.216 | 0.153 | 0.025 | -0.081 | 0.018 | 0.092 | -0.077 | -0.009 | 0.104
PDIK1L (UniProt Q8N165) | 0.123 | 0.108 | -0.128 | 0.123 | – | -0.028 | -0.135 | – | 0.019 | -0.087 | 0.192 | 0.014 | 0.111 | -0.022 | -0.115 | -0.056 | 0.02 | -0.062 | 0.063 | -0.064
PPP2R5B (UniProt Q15173) | -0.348 | -0.173 | – | 0.025 | 0.015 | 0.128 | 0.11 | -0.529 (active) | – | – | -0.064 | 0.051 | -0.015 | 0.07 | -0.135 | 0.021 | -0.05 | -0.161 | – | -0.043
PGK2 (UniProt P07205) | 0.054 | 0.123 | -0.037 | – | 0.123 | -0.112 | 0.023 | 0.06 | 0.154 | 0.017 | – | 0.037 | -0.248 | -0.056 | 0.038 | -0.028 | -0.059 | -0.196 | -0.041 | -0.131
PPM1G (UniProt O15355) | -0.208 | -0.381 (active) | 0.087 | -0.001 | -0.073 | 0.098 | 0.089 | -0.025 | -0.213 | -0.165 | 0.108 | -0.226 | -0.088 | 0.085 | -0.104 | 0.066 | 0.017 | -0.086 | 0.187 | -0.038
QRSL1 (UniProt Q9H0R6) | 0.044 | -0.167 | 0.027 | -0.003 | -0.029 | 0.023 | 0.055 | -0.095 | 0.003 | -0.103 | -0.023 | -0.105 | -0.047 | -0.017 | -0.033 | 0.069 | -0.053 | 0.033 | 0.01 | 0.038
PSMC1 (UniProt P62191) | 0.038 | 0.129 | -0.342 (active) | 0.042 | 0.092 | -0.003 | -0.038 | 0.051 | -0.022 | 0.057 | -0.019 | 0.083 | 0.043 | 0.022 | -0.001 | -0.015 | 0.031 | -0.062 | -0.009 | 0.024
PTP4A2 (UniProt Q12974) | 0.039 | 0.083 | 0.153 | 0.027 | – | -0.026 | -0.124 | – | 0.107 | -0.332 (active) | -0.1 | -0.213 | -0.143 | 0.008 | 0.117 | 0.077 | -0.003 | -0.038 | 0.057 | -0.066
PRPF38B (UniProt Q5VTL8) | -0.152 | -0.231 | -0.002 | -0.012 | -0.02 | -0.01 | 0.009 | -0.073 | -0.006 | -0.073 | -0.287 (active) | -0.27 (active) | -0.08 | 0.015 | 0.044 | 0.015 | 0.018 | 0.011 | -0.027 | -0.039
PLK1 (UniProt P53350) | – | -2.06 (active) | 0.044 | -0.023 | 0.033 | -0.016 | 0.016 | -0.068 | -0.223 | 0.14 | -2.06 (active) | -0.165 | 0.052 | 0.058 | -0.013 | 0.049 | -0.029 | 0.034 | -0.058 | -0.008
PBX2 (UniProt P40425) | – | -0.251 | 0.123 | -0.03 | -0.009 | 0.023 | 0.052 | 0.024 | -0.023 | -0.141 | -0.022 | -0.36 | – | – | -0.044 | 0.025 | -0.056 | 0.082 | -0.069 | -0.046
PTP4A3 (UniProt O75365) | – | – | – | – | – | 0.205 | 0.045 | – | – | – | – | -1.14 (active) | – | – | -0.029 | – | – | – | – | –
PSMA3 (UniProt G3V4X5) | – | 0.139 | – | – | – | 0.084 | 0.122 | – | – | – | – | 0.061 | – | – | -0.208 | – | – | – | – | –
PRG4 (UniProt Q92954) | 0.073 | – | -0.294 | 0.053 | 0.075 | -0.239 | 0.085 | -0.228 | 0.136 | 0.007 | 0.14 | 0.055 | -0.072 | 0.001 | -0.109 | -0.18 | 0.015 | 0.008 | 0.004 | 0.031
